Records with an inconclusive call do not appear. Entries that show only a call come without a potency. Values without a mark were called inactive. Calls of active or inactive are those of the source. Calls come from the whole dose curve; as a rule, active = well fitted cell-killing curve with a large enough effect; inconclusive = small, poorly fitted or top-dose-only effect, or effect the other way; inactive = flat fitted curve, though single readings scatter.
Potency is the fitted concentration of half-maximal effect.

The test has as its system JEG-3. The experiment in a line: Primary qHTS to identify gynecologic anti-cancer compounds using libraries of approved drugs and bioactive compounds (AID 1345084). Note: nearly all actives have a fitted effect of over 55% in size. The note with it: Gynecologic cancer cell panel viability, ATPlite luminescence, 48 h; series mostly up to 57.5 µM. In a few lines: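 Cells, 1,000 per well, plated 16 h, then exposed 48 h at 37 C to compounds. Viability by ATPlite luminescence after 15 min at room temperature.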
In general terms: In qHTS, concentration-response curves come from the screen itself.
Consider `CC1OC(OC2C(O)COC(O[C@@H]3[C@@H](O)[C@@H](O)[C@H](OC4C(OC(=O)[C@]56CCC(C)(C)CC5C5=CCC7[C@@]8(C)C[C@H](O)[C@H](OC9OC(CO)C(O)C(O)C9O)[C@@](C)(CO)C8[C@H](O)C[C@@]7(C)[C@]5(C)CC6)OCC(O)C4O)O[C@H]3C)C2O)C(O)C(O)C1O` (stereo not given in full), for which the activity change, negative = cytotoxicity is -13.2% [at 6.55 µM].

For the molecule `CCCSc1nc(N[C@@H]2C[C@H]2c2ccc(F)c(F)c2)c2nnn([C@@H]3C[C@H](OCCO)[C@@H](O)[C@H]3O)c2n1`, the Potency entry was “inactive”. The same measure, in the same setting: the result for `C[C@H](Oc1cc(-n2cnc3ccc(CN4CCN(C)CC4)cc32)sc1C(N)=O)c1ccccc1C(F)(F)F` reads 3.16 µM (active). `C[C@@H](O[C@H]1OCCN(Cc2nn(P(=O)(O)O)c(=O)[nH]2)[C@H]1c1ccc(F)cc1)c1cc(C(F)(F)F)cc(C(F)(F)F)c1`: the Potency result was “inactive”.

`Cc1cc(OCCCS(C)(=O)=O)cc(C)c1-c1cccc(COc2ccc(C3=CC(=O)NS3=O)cc2)c1` (stereo not given): the Potency result is “inactive”.

Take `C=C1[C@H]2CC[C@H](C(=O)O)[C@@]23CC[C@H](C3)C1(C)C`: the Potency entry is “inactive”. In the case of `CC(C)(O)C1Cc2c(ccc(C(=O)CCc3ccccc3)c2O)O1` (stereo not given), the Potency entry is “inactive”.

Regarding `Cn1ncc(Cl)c1-c1cc(C(=O)N[C@H](CN)Cc2ccc(F)c(F)c2)sc1Cl`, the Potency result is “inactive”. Regarding `C/C1=C\[C@@H](C)C[C@@H](C)[C@@H](Cc2cnco2)OC(=O)/C(C)=C/[C@@H](C)C[C@@H](C)[C@@H](Cc2cnco2)OC1=O`, the Potency entry is “inactive”. As to `C=CC(=O)N1CCCC(n2nc(-c3ccc(Oc4ccccc4)cc3)c3c(N)ncnc32)C1` (stereo not given), the Potency entry was “inactive”.

The record behind these values is PubChem BioAssay (NCATS).
